Test results from PubChem BioAssay (NCATS).
Values joined by “and” are separate entries in the source; they are usually repeats but may differ in a detail not shown here. Identical values can stand only once. Results filed as inconclusive are left out. Active and inactive are the calls of the source. The call rests on the fitted dose curve; in most records, active means well fitted curve in the direction sought with a large enough effect; inconclusive means small, poorly fitted or top-dose-only effect, or another doubt; inactive means no such curve, though single readings can be large; an effect the other way counts as inactive or inconclusive.

Columns and labels:
[1] = Viability qHTS for spleen associated tyrosine kinase inhibitor (SYKi) drug resistant MV4-11 cells (AID 1963824); further: nearly all actives have a fitted effect of over 35% in size
Summary of the method: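 CellTiter-Glo luminescence, read 10 min after reagent addition, reports viability after a 72 hr compound exposure. Cells are an MV4-11 line made resistant to SYK inhibition, seeded at 500 per well onto compound-containing plates.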

[2] = Quantitative highthroughput screen to assess conditional lethalithy of NOMO1 cells grown in RPMI1640 with untreated serum (RPMI+s) (AID 1963876); further: nearly all actives have a fitted effect of over 35% in size;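 on Viability: 100% = DMSO wells and 0% = empty wells without cells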
Summary of the method: (§1)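 Each medium arm—HPLM with 10% dialyzed FBS, or RPMI1640 with 5 mM glucose and 10% untreated or dialyzed FBS—was screened against an 11-point, 3-fold compound titration for 48 h at 37 °C, with CellTiter-Glo luminescence as endpoint.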

[3] = Quantitative highthroughput screen to assess conditional lethalithy of NOMO1 cells grown in RPMI1640 with dialyzed fetal bovine serum (RPMI+ds) (AID 1963877); further: nearly all actives have a fitted effect of over 30% in size;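 on Viability: series mostly up to about 46 µM; 100% = DMSO control wells and 0% = empty wells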
Summary of the method: as §1

[4] = Quantitative highthroughput screen to assess conditional lethalithy of NOMO1 cells grown in Human Plasma-Like Medium with dialyzed fetal bovine serum (HPLM+ds) (AID 1963878); further: nearly all actives have a fitted effect of over 35% in size;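 on Viability: 100% = DMSO wells and 0% = empty wells on each plate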
Summary of the method: as §1

[5] = Quantitative highthroughput screen to assess conditional lethalithy of P12 Ichikawa cells grown in Human Plasma-Like Medium with dialyzed fetal bovine serum (HPLM+ds) (AID 1963879); conditions: Potency: viability; further: nearly all actives have a fitted effect of over 35% in size; on Viability: series mostly up to about 46 µM
Summary of the method: as §1

[6] = Quantitative highthroughput screen to assess conditional lethalithy of P12 Ichikawa cells grown in RPMI1640 with dialyzed fetal bovine serum (RPMI+ds) (AID 1963880); conditions: Potency: P12-Ichikawa viability; further: nearly all actives have a fitted effect of over 35% in size;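 on Viability: 100% = DMSO wells and 0% = empty wells on each plate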
Summary of the method: as §1

[7] = Quantitative highthroughput screen to assess conditional lethalithy of P12 Ichikawa cells grown in RPMI1640 with untreated serum (RPMI+s) (AID 1963881); conditions: Potency: viability; further: nearly all actives have a fitted effect of over 35% in size;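 on Viability: series mostly up to about 46 µM; 100% = DMSO wells and 0% = empty wells without cells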
Summary of the method: as §1

[8] = Quantitative highthroughput screen to assess conditional lethalithy of SEM cells grown in Human Plasma-Like Medium with dialyzed fetal bovine serum (HPLM+ds) (AID 1963882); further: nearly all actives have a fitted effect of over 35% in size; on Viability: series mostly up to about 46 µM
Summary of the method: as §1

[9] = Quantitative highthroughput screen to assess conditional lethalithy of SEM cells grown in RPMI1640 with unreated serum (RPMI+s) (AID 1963883); further: nearly all actives have a fitted effect of over 35% in size;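 on Viability: 100% = DMSO wells and 0% = empty wells without cells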
Summary of the method: as §1

[10] = Cellular viability qHTS for adrenocortical cancer (ACC) cell line SW-13 (AID 1963989); conditions: SW-13 ACC cells viability, CellTiter-Glo, 48 h; activity (max response): hits give low values; further: nearly all actives have a fitted effect of over 65% in size;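 on activity (max response): cells grown in serum-free medium with ITS supplement; on the % scale 0 is the no-effect control and ±100 the full control effect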
Summary of the method: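 Here, serum-free SW-13 cultures were dosed up to 46 uM. Following 48 h, ATP-dependent luminescence (CellTiter-Glo) reported viable cells, and logistic modeling produced IC50 values.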

[11] = Cellular viability qHTS for adrenocortical cancer (ACC) cell line NCI-H295R (AID 1963990); further: nearly all actives have a fitted effect of over 60% in size
Summary of the method: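 Viability of NCI-H295R after 48 h of treatment (final up to 46 uM) measured through cellular ATP luminescence.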

[12] = Quantitative highthroughput screen to assess conditional lethalithy of SEM cells grown in RPMI1640 with dialyzed fetal bovine serum (RPMI+ds) (AID 1963884); further: nearly all actives have a fitted effect of over 35% in size;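 on Viability: series mostly up to about 46 µM; 100% = DMSO control wells and 0% = empty wells without cells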
Summary of the method: as §1
Potency means the concentration at half of the fitted maximal effect.

CCCCC(=O)O[C@]1(C(=O)CO)CC[C@H]2[C@@H]3CCC4=CC(=O)CC[C@]4(C)[C@H]3[C@@H](O)C[C@@]21C
inactive: Potency [1]

CC(NCCc1ccc(O)cc1)C(O)c1ccc(O)cc1 (stereo unspecified)
inactive: Potency [1] | Potency [2] | Potency [3] | Potency [4] | Potency [5] | Potency [6] | Potency [7] | Potency [8] | Potency [9] | activity (max response) [10] -9.55% | Potency [11]

CC(C)(C)c1ccc(C(=O)Nc2cc(Cl)c(Br)cc2C(=O)O)cc1
active: Potency [1] 16400 nM

NS(=O)(=O)c1cc2c(cc1Cl)NC=NS2(=O)=O
inactive: Potency [1] | Potency [2] | Potency [3] | Potency [4] | Potency [5] | Potency [6] | Potency [7] | Potency [8] | Potency [9] | activity (max response) [10] 2.09% and 0.632% | Potency [11]

C[C@@]12O[C@@H](C[C@]1(O)CO)n1c3ccccc3c3c4c(c5c6ccccc6n2c5c31)CNC4=O
active: Potency [1] 7.4 nM | Potency [2] 1320 nM | Potency [3] 1320 nM | Potency [4] 833 nM | Potency [5] 935 nM | Potency [6] 833 nM | Potency [7] 662 nM | Potency [8] 166 nM | Potency [9] 46.9 nM | Potency [12] 105 nM | Potency [10] 2820 nM | Potency [11] 3980 nM

CO[C@H]1C=CO[C@@]2(C)Oc3c(C)c(O)c4c(O)c(c5c(c4c3C2=O)NC2(CCN(CC(C)C)CC2)N=5)=NC(=O)C(C)=CC=C[C@H](C)[C@H](O)[C@@H](C)[C@@H](O)[C@@H](C)[C@H](OC(C)=O)[C@H]1C
inactive: Potency [2] | Potency [3] | Potency [4] | Potency [5] | Potency [6] | Potency [7] | Potency [8] | Potency [9]
active: Potency [1] 18400 nM

CNC(=O)c1ccc(C)c(-n2c(C)cc(OCc3ccc(F)cc3F)c(Br)c2=O)c1
inactive: Potency [2] | Potency [3] | Potency [4] | Potency [5] | Potency [6] | Potency [7] | Potency [8] | Potency [9] | Potency [12] | Potency [11]
active: Potency [1] 8200 nM

C[C@]12CC[C@H](O)CC1=CCC1C2CC[C@]2(C)C(n3cnc4ccccc43)=CCC12 (stereo partly specified)
inactive: Potency [2] | Potency [3] | Potency [4] | Potency [5] | Potency [6] | Potency [7] | Potency [8] | Potency [9] | Potency [12] | activity (max response) [10] -10.3% | Potency [11]
active: Potency [1] 7420 nM

O=c1cc(-c2ccccc2)oc2ccc(O)cc12
active: Potency [1] 14600 nM

Nc1nc(-c2nn(Cc3ccccc3F)c3ncccc23)nc(N)c1N1CCOCC1
inactive: Potency [1] | Potency [2] | Potency [3] | Potency [4] | Potency [5] | Potency [6] | Potency [7] | Potency [8] | Potency [9] | Potency [12] | Potency [11]

O=C(Nc1cccc(Br)c1)c1cccc(S(=O)(=O)N2CCCCCC2)c1
active: Potency [1] 5250 nM
inactive: Potency [2] | Potency [3] | Potency [4] | Potency [5]

CC1OC(OC2C(O)COC(O[C@@H]3[C@@H](O)[C@@H](O)[C@H](OC4C(OC(=O)[C@]56CCC(C)(C)CC5C5=CCC7[C@@]8(C)C[C@H](O)[C@H](OC9OC(CO)C(O)C(O)C9O)[C@@](C)(CO)C8[C@H](O)C[C@@]7(C)[C@]5(C)CC6)OCC(O)C4O)O[C@H]3C)C2O)C(O)C(O)C1O (stereo partly specified)
active: Potency [1] 1230 nM
